# Experimental data published in PubChem BioAssay (NCATS).
# Inconclusive results are not listed. Entries that show only a call come without a potency. Calls of active or inactive are those of the source. Calls come from the whole dose curve; as a rule, active = well fitted inhibition curve with a large enough effect; inconclusive = small, poorly fitted or top-dose-only effect; inactive = flat fitted curve, though single readings scatter.
# Tested on: astro (control astrocytes)
# Test: Drug repurposing screens with cells derived from glioblastoma tumor samples (AID 1345199); note: nearly all actives have a fitted effect of over 40% in size
# Conditions: viability, ATP luminescence, 48 h; series mostly up to 45.9 µM
# Summary of the method: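 Four patient lines of CD133+ GBM neurospheres were screened at several concentrations; hits were retested in those lines plus three slower-growing GBM lines, using 48-hour treatment and ATP-based viability.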
row,SMILES,Potency
1,C[C@@H]1C[C@H]2[C@@H]3CCC4=CC(=O)C=C[C@]4(C)[C@@]3(F)[C@@H](O)C[C@]2(C)[C@@]1(O)C(=O)COC(=O)c1cccc(S(=O)(=O)O)c1,inactive
2,CCCCCCCCCCCCCCCC(=O)OC[C@@H](O)[C@H]1OC[C@H](O)[C@H]1O,inactive
3,CO/N=C(\C(=O)N[C@@H]1C(=O)N2C(C(=O)[O-])=C(C[n+]3cccc4c3CCC4)CS[C@H]12)c1csc(N)n1,inactive
4,C[C@@H](O)[C@H]1C(=O)N2C(C(=O)[O-])=C(SC3Cn4cnc[n+]4C3)[C@H](C)[C@H]12 (some centres not stated),inactive
5,CC(=O)N[C@@H](C=O)[C@@H](O)[C@H](O)[C@H](O)CO,inactive
6,CNC(=O)OCc1cccc(COC(=O)NC)n1,inactive
7,CCCCC/C=C\CCC(=O)N[C@H]1[C@H](Oc2c3cc4cc2Oc2ccc(cc2Cl)[C@@H](O[C@@H]2O[C@H](CO)[C@@H](O)[C@H](O)[C@H]2NC(C)=O)[C@@H]2NC(=O)[C@H](NC(=O)[C@@H]4NC(=O)[C@H]4NC(=O)[C@@H](Cc5ccc(c(Cl)c5)O3)NC(=O)[C@H](N)c3ccc(O)c(c3)Oc3cc(O)cc4c3)c3ccc(O)c(c3)-c3c(O[C@H]4O[C@H](CO)[C@@H](O)[C@H](O)[C@@H]4O)cc(O)cc3[C@@H](C(=O)O)NC2=O)O[C@H](CO)[C@@H](O)[C@@H]1O,inactive
